# Source: PubChem BioAssay
# Molecular target: Fibroblast growth factor 10 (Homo sapiens) (UniProt O15520)
# Experiment: FGF10 binders on small-molecule microarrays, primary screen, biochemical, small-molecule microarray, 635 nm fluorescence (AID 1102)
# Settings: FGF10 binding, fluorescence 635 nm, higher = more signal
# Sequence of Fibroblast growth factor 10 (Homo sapiens) (O15520 whole entry, looked up): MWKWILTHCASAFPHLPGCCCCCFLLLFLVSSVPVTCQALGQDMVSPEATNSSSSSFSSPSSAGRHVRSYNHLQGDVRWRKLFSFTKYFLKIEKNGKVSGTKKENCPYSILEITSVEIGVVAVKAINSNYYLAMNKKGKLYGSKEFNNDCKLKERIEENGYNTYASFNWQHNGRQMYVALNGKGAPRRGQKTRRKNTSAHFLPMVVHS
row,Compound,composite z-score
1,COc1cc2c(cc1O)C(c1ccc(CN3CCCC3)cc1)N(Cc1cc3c(cc1Br)OCO3)CC2 (stereo unspecified),0.41
2,CCCC[C@@H]1C[C@H]1[C@@H](NC(=O)c1cccs1)c1ccccc1C(F)(F)F,-0.0251
3,CCOC(=O)C1=C[C@@H](c2ccccc2)N(S(=O)(=O)c2ccc(C)cc2)[C@H]1c1ccc(OC)cc1,0.957
4,C=CCC(OC(C)=O)[C@@H]1[C@@H](N(Cc2ccc(-c3cccc(C(F)(F)F)c3)o2)C(=O)Cc2ccc(OC)cc2)c2cc(OCCCO)ccc2N1C(=O)c1ccc(-c2ccccc2)cc1 (stereo partly specified),-0.165
5,C=CC[C@@H](OC(=O)Nc1ccc(SC)cc1)c1ccc(O)c(F)c1,0.214
6,CCCCC=C[C@@H](NC(=O)OCc1ccccc1Cl)c1ccccc1,0.431
7,C=CCC(OC(C)=O)[C@@H]1[C@@H](N(Cc2cccc3ccccc23)C(=O)Cc2ccc(OC)cc2)c2cc(OCCCO)ccc2N1C(=O)c1ccc(-c2ccccc2)cc1 (stereo partly specified),-0.249
8,CCCC=C(CCC)[C@@H](NP(=O)(c1ccccc1)c1ccccc1)c1ccc(-c2ccccc2)cc1,1.11
9,COCCCNC(=O)[C@@]1(CCC(=O)OC(C)(C)C)N=C(c2ccc(OCCCO)cc2)O[C@H]1c1ccccc1N=[N+]=[N-],1.23
10,O=C(Cc1ccccc1)[C@H]1C2C=CCCC(c3ccccc3)=C2CN1Cc1ccccc1 (stereo partly specified),-0.0435
11,COC(=O)[C@@]1(Cc2ccc(F)cc2)[C@H]2c3cc(C(=O)N4CCCC4)n(Cc4ccc(C)c(F)c4F)c3C[C@H]2CN1C(=O)c1ccccc1,-0.291
12,COc1ccc(C#Cc2ccc3c(c2)[C@]2(C(=O)N3)[C@H](C(=O)O)[C@H]3C(=O)O[C@H](c4ccccc4)[C@H](c4ccccc4)N3[C@@H]2c2ccc(O)cc2)cc1,-0.054
13,CCC#CCN(Cc1ccccc1Br)[C@H](/C=C/C1CC1)[C@@H](O)Cc1ccccc1,-0.924
14,COC(=O)[C@@]1(Cc2ccccc2)[C@H]2c3cc(C(=O)N(C)C)n(Cc4ccc(C)o4)c3C[C@H]2CN1C(=O)c1ccccc1,0.93
15,CC(C)NC(=O)[C@@]1(C)c2ccccc2C(=O)N(Cc2ccc(OC(F)(F)F)cc2)[C@H]1c1ccc(CO)cc1,-0.962
16,COc1ccc([Si](C)(C)[C@@H]2[C@@H](CC(=O)N3CCC[C@H]3CO)O[C@]3(C(=O)N(Cc4cccc(N5C(=O)COc6ccccc65)c4)c4ccccc43)[C@H]2C)cc1,0.723
17,CCCC[C@@H](O)C1=C(COC)C[C@H]2C(=O)N(C)C(=O)[C@H]2[C@H]1CO,0.0965
18,COc1ccc([Si](C)(C)[C@@H]2[C@@H](CC(=O)N(CCO)Cc3ccccc3)O[C@]3(C(=O)N(Cc4cccc(N5CCCCC5=O)c4)c4ccccc43)[C@H]2C)cc1,0.883

row,Compound,composite z-score
1,COc1ccc(CCNC(=O)[C@@]2(Sc3ccc(C)cc3)CC(=O)N(Cc3ccccc3C(F)(F)F)[C@@H]2c2ccc(CO)cc2I)cc1,-1.06
2,[N-]=[N+]=Nc1ccccc1[C@@H]1OC(c2ccc(OCCCO)cc2)=N[C@]1(Cc1ccccc1)C(=O)N1CCCCC1,1.43
3,Cc1ccc(S[C@]2(C(=O)NCc3ccccc3)CC(=O)N(C3CCCCC3)[C@@H]2c2ccc(CO)cc2I)cc1,0.861
4,COc1ccc([Si](C)(C)[C@H]2[C@H](CC(=O)N(CCO)Cc3ccccc3)O[C@@]3(C(=O)N(C)c4c(Br)cc(C)cc43)[C@@H]2C)cc1,0.968
5,[N-]=[N+]=Nc1ccccc1[C@@H]1OC(c2ccc(OCCCO)cc2)=N[C@]1(Cc1ccccc1)C(=O)O,0.747
6,CCCC1(C(=O)OC)C=C2C(=C(C)C(=O)C2C)CN1 (stereo unspecified),0.168
7,COCC(=C=CC[C@H](O)c1ccccc1OCCO)C[C@H](O)c1ccccn1,0.207
8,Oc1ccc2cc[n+](Cc3cc4c(cc3Br)OCO4)cc2c1,-0.633
9,CC(C)[Si]1(C(C)C)OCc2cc(C3CC3)nc(-c3ccc(Oc4ccccc4)cc3)c21,-0.382
10,[N-]=[N+]=Nc1ccccc1C[C@]1(C(=O)N2CCOCC2)COC(c2ccc(OCCCO)cc2)=N1,0.613
11,[N-]=[N+]=Nc1ccccc1C[C@@]1(C(=O)NCCN2CCOCC2)N=C(c2ccc(OCCCO)cc2)O[C@@H]1c1ccccc1N=[N+]=[N-],0.968
12,CCCCC(CC)C(O)C1C=CC2C(=O)N(C)C(=O)C2N1Nc1ccccc1 (stereo unspecified),0.304
13,O=C1N(CCS(=O)(=O)c2ccccc2)c2ccccc2[C@H]2OC(c3ccc(OCCCO)cc3)=N[C@@]12Cc1ccccc1,0.896
14,COc1ccc(C#Cc2ccc3c(c2)[C@]2(C(=O)N3)[C@H](c3ccc(O)cc3)N3[C@H](c4ccccc4)[C@H](c4ccccc4)OC(=O)[C@H]3[C@@H]2C(=O)Nc2nc3ccccc3s2)cc1,1.28
15,CCOc1cc(C(O)C2C=CC3C(=O)NC(=O)C3N2Nc2ccc(Cl)cc2Cl)ccc1O (stereo unspecified),-0.251
16,Cc1ccc(S[C@]2(C(=O)NCC(F)(F)F)CC(=O)N(Cc3cc(C(F)(F)F)cc(C(F)(F)F)c3)[C@@H]2c2ccc(CO)cc2I)cc1,-1.03
17,C=CCC(OC(C)=O)[C@@H]1[C@@H](N(Cc2cc3ccccc3o2)C(=O)Cc2ccc(F)cc2)c2cc(OCCCO)ccc2N1C(=O)Cc1ccc2ccccc2c1 (stereo partly specified),-0.108
18,CO[C@H]1O[C@H](CO)[C@@H](OC(=O)Nc2ccccc2)[C@H](OC(=O)c2cc3ccccc3[nH]2)[C@H]1OC(=O)c1cc2ccccc2[nH]1,1.35
